Reference: PubChem BioAssay (EPA / NIEHS)
Records with an inconclusive call do not appear. Activity calls are given as the source filed them. Rule for the calls: active = hit-call score of the fitted dose curve at least 0.9, where 1 is the maximum; inconclusive = response in the unintended direction; inactive = score below 0.9.

Assay: ArunA_CellTiter_hNC: Viability Assessment in the ArunA Biomedical's Oris Neural Crest (hNC) Cell Migration Assay (AID 2283752)
Procedure: ArunA_CellTiter_hNC is a cell-based, single-readout assay that uses human H9-derived embryonic neural crest stem cells (hNC). Measurements were taken 72 hours after chemical dosing in a 96-well plate.ArunA_CellTiter_hNC is an assay component measured from the ArunA_CellTiter_hNC assay. It is designed to make measurements of viability, a form of viability reporter, as detected with fluorescence intensity signals by HCS Fluorescent Imaging technology. Data from the assay component ArunA_CellTiter_hNC was analyzed at the endpoint, ArunA_CellTiter_hNC, in the positive analysis fitting direction relative to DMSO as the negative control and baseline of activity. Using a type of viability reporter, loss-of-signal activity can be used to understand viability. To generalize the intended target to other relatable targets, this assay endpoint is annotated to the cell cycle intended target family, where the subfamily is cytotoxicity.
To assess the hNP and hNC migration and cell titer endpoints, 60,000 cells per well were plated onto Matrigel in basal growth medium with LIF and bFGF in a 96-well plate format. Plates were incubated for 16 h at 37C followed by a 72 h exposure to chemical in the test medium. For the migration endpoints, cells were seeded and incubated in presence of 'seeding stoppers' to prevent cell migration and growth into the detection zone. At the beginning of chemical exposure, stoppers were removed, and growth medium was replaced with test medium. In the case of the stopper control wells, stoppers remained in place following replacement of growth medium with test medium. […] Cell viability in the detection zone was quantitated using a Flexstation3 microplate reader (ex494 nm/em 517 nm). Corresponding cell titer endpoints were assessed for the hNP and hNC cells using the Promega CellTiter Aqueous One Solution Cell Proliferation Assay (Cat no. G3581; CellTiter 96). Finally, to gain insight into the mechanisms by which cells migrate into the detection zone, Ki-67 expression was quantified for 10 additional chemicals in the hNP and hNC systems. […]

Row | Compound | outcome
1 | CC1=NNC(=O)N(/N=C/c2cccnc2)C1 | inactive
2 | O=[N+]([O-])c1cc(C(F)(F)F)c(Cl)c([N+](=O)[O-])c1Nc1ncc(C(F)(F)F)cc1Cl | inactive
3 | S=C1NCCN1 | inactive

Assay: ArunA_CellTiter_hNP: Viability Assessment in the ArunA Biomedical's Oris Neural Crest (hNC) Cell Migration Assay (AID 2283753)
Summary of the method: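 Viability read with CellTiter 96 Aqueous One after 72 h chemical exposure of human hNP1 neuroprogenitors, which were plated on Matrigel in LIF/bFGF medium 16 h beforehand. Endpoint fitted in positive direction relative to DMSO.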

Row | Compound | outcome | AC50
4 | O=[N+]([O-])c1cc(C(F)(F)F)c(Cl)c([N+](=O)[O-])c1Nc1ncc(C(F)(F)F)cc1Cl | inactive | –
5 | CN(C)[C@@H]1C(=O)C(C(N)=O)=C(O)[C@@]2(O)C(=O)C3=C(O)c4c(O)cccc4[C@@](C)(O)[C@H]3[C@H](O)[C@@H]12 | – | 4.16 µM (active)
6 | S=C1NCCN1 | inactive | –

Assay: ArunA_Migration_hNP: ArunA Biomedical's Oris Neuroprogenitor (hNP) Cell Migration Assay (AID 2283754)
Summary of the method: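 Readout is calcein-AM fluorescence (ex494/em517) of cells migrating into the detection zone, relative to DMSO. hNP1 cells (H9-derived) grown on Matrigel behind stoppers 16 h, then stoppers pulled and chemical applied 72 h; cytochalasin D as control.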

Row | Compound | outcome | AC50
7 | CC1=NNC(=O)N(/N=C/c2cccnc2)C1 | inactive | –
8 | CN(C)[C@@H]1C(=O)C(C(N)=O)=C(O)[C@@]2(O)C(=O)C3=C(O)c4c(O)cccc4[C@@](C)(O)[C@H]3[C@H](O)[C@@H]12 | – | 50 µM (active)
9 | C[Si](Cn1cncn1)(c1ccc(F)cc1)c1ccc(F)cc1 | inactive | –
10 | S=C1NCCN1 | inactive | –

Assay: ArunA_Migration_hNC: ArunA Biomedical's Oris Neural Crest (hNC) Cell Migration Assay (AID 2283755)
Summary of the method: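 Calcein-AM fluorescence (ex494 nm/em 517 nm) in the stopper-defined detection zone quantifies migration of hNC cells after 72 h chemical exposure; 60,000 cells/well plated on Matrigel with LIF and bFGF, 16 h pre-incubation. DMSO baseline.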

Row | Compound | outcome | AC50
11 | CC1=NNC(=O)N(/N=C/c2cccnc2)C1 | inactive | –
12 | O=[N+]([O-])c1cc(C(F)(F)F)c(Cl)c([N+](=O)[O-])c1Nc1ncc(C(F)(F)F)cc1Cl | inactive | –
13 | CN(C)[C@@H]1C(=O)C(C(N)=O)=C(O)[C@@]2(O)C(=O)C3=C(O)c4c(O)cccc4[C@@](C)(O)[C@H]3[C@H](O)[C@@H]12 | – | 50 µM (active)
14 | C[Si](Cn1cncn1)(c1ccc(F)cc1)c1ccc(F)cc1 | inactive | –
15 | S=C1NCCN1 | inactive | –

Assay: ArunA_NOG_NucleusCount: ArunA Biomedical's Neurite Outgrowth (NOG) Assay for Nucleus Count (AID 2283756)
Summary of the method: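 Viable neuron count, from Hoechst nuclei passing size and intensity gates, imaged at 20x on differentiated H9-derived human neurons. Exposure lasted 48 h from seeding; activity was scored relative to DMSO.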

Row | Compound | AC50 | outcome
16 | CC1=NNC(=O)N(/N=C/c2cccnc2)C1 | 59.4 µM (active) | –
17 | O=[N+]([O-])c1cc(C(F)(F)F)c(Cl)c([N+](=O)[O-])c1Nc1ncc(C(F)(F)F)cc1Cl | – | inactive
18 | CN(C)[C@@H]1C(=O)C(C(N)=O)=C(O)[C@@]2(O)C(=O)C3=C(O)c4c(O)cccc4[C@@](C)(O)[C@H]3[C@H](O)[C@@H]12 | 44.7 µM (active) | –
19 | C[Si](Cn1cncn1)(c1ccc(F)cc1)c1ccc(F)cc1 | – | inactive
20 | S=C1NCCN1 | – | inactive

Assay: ArunA_NOG_BranchPointsPerNeurite: ArunA Biomedical's Neurite Outgrowth (NOG) Assay for Branch Points Per Neurite (AID 2283759)
Summary of the method: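 Automated image analysis traced neurites (processes >10 um) from valid cell bodies after Hoechst and βIII-tubulin staining. hNN cells from H9 embryonic stem cells, 48 h exposure. Fitted bidirectionally against DMSO.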

Row | Compound | AC50 | outcome
21 | CC1=NNC(=O)N(/N=C/c2cccnc2)C1 | 66.2 µM (active) | –
22 | CN(C)[C@@H]1C(=O)C(C(N)=O)=C(O)[C@@]2(O)C(=O)C3=C(O)c4c(O)cccc4[C@@](C)(O)[C@H]3[C@H](O)[C@@H]12 | 89.6 µM (active) | –
23 | C[Si](Cn1cncn1)(c1ccc(F)cc1)c1ccc(F)cc1 | – | inactive
24 | S=C1NCCN1 | – | inactive
